Data reported in PubChem BioAssay AID1159580 (chemical genetic matrix, 2015).
Several values for one entry are separate records, joined by “and”; a condition that tells them apart may be missing. Equal values may be shown once. The whole screen tested about 5,500 compounds, of which about 2,000 (36%) were called active. Inconclusive results (about 18%) are left out. No stated cut-off is given here; in the data, active means normalized growth mostly below about 0.91 (no sharp cut-off); inconclusive means no clear call, values can overlap the other calls; inactive means mostly above about 0.92. The list shows a part of the results.

Test: chemical genetic growth profiling, strain panel (AID 1159580);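 further: tested at 20 µM; growth read once vehicle control cultures reached saturation at 30 °C; 1 = growth at the plate median or of vehicle wells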
Details: S. cerevisiae deletion strains, growth OD

Measured: normalized growth

CN(C)CCCN1c2ccccc2CCc2ccc(Cl)cc21
inactive: locus YAL013W, strain DEP1, stronger effect = lower value 0.92 and 0.962 | locus YAL030W, strain snc1, stronger effect = lower value 1 | locus YAL040C, strain CLN3, stronger effect = lower value 1.02 | locus YBL061C, strain skt5, stronger effect = lower value 1.01 | locus YBR009C, strain hhf1, stronger effect = lower value 0.944 | locus YBR023C, strain chs3, stronger effect = lower value 1.01 | locus YBR171W, strain sec66, stronger effect = lower value 0.99 | locus YBR229C, strain ROT2, stronger effect = lower value 0.975 | locus YBR231C, strain swc5, stronger effect = lower value 1.01 | locus YBR279W, strain paf1, stronger effect = lower value 0.996 | locus YCL011C, strain gbp2, stronger effect = lower value 0.984 | locus YCL016C, strain dcc1, stronger effect = lower value 0.994 | locus YCL029C, strain bik1, stronger effect = lower value 1 | locus YCL061C, strain MRC1 (second series), stronger effect = lower value 0.999 | locus YCL061C, strain MRC1, stronger effect = lower value 1 | locus YCL069W, strain vba3, stronger effect = lower value 1 | locus YCR088W, strain abp1, stronger effect = lower value 1 | locus YDL005C, strain med2, stronger effect = lower value 1.03 | locus YDL040C, strain nat1, stronger effect = lower value 0.998 | locus YDL101C, strain DUN1, stronger effect = lower value 0.977 | locus YDL185W, strain tfp1, stronger effect = lower value 0.984 | locus YDL192W, strain arf1, stronger effect = lower value 0.933 | locus YDR001C, strain nth1, stronger effect = lower value 1.01 | locus YDR069C, strain doa4, stronger effect = lower value 0.919 | locus YDR101C, strain arx1, stronger effect = lower value 1 | locus YDR150W, strain NUM1, stronger effect = lower value 1.01 | locus YDR159W, strain sac3, stronger effect = lower value 1.04 | locus YDR195W, strain ref2 1.07 | locus YDR297W, strain sur2, stronger effect = lower value 1.01 | locus YDR318W, strain mcm21, stronger effect = lower value 0.978 | locus YDR334W, strain swr1, stronger effect = lower value 1.01 | locus YDR335W, strain msn5, stronger effect = lower value 1 | locus YDR392W, strain spt3, stronger effect = lower value 0.93 | locus YDR502C, strain sam2, stronger effect = lower value 0.963 | locus YEL003W, strain gim4, stronger effect = lower value 0.984 | locus YEL037C, strain rad23, stronger effect = lower value 1 | locus YEL061C, strain CIN8 (second series), stronger effect = lower value 1.01 | locus YEL061C, strain CIN8, stronger effect = lower value 0.99 | locus YER002W, strain NOP16, stronger effect = lower value 1.08 | locus YER015W, strain faa2, stronger effect = lower value 0.972 | locus YER016W, strain bim1, stronger effect = lower value 1 | locus YER110C, stronger effect = lower value 0.999 | locus YER111C, strain swi4, stronger effect = lower value 0.994 | locus YER155C, strain BEM2 (second series), stronger effect = lower value 1.01 | locus YER155C, strain BEM2, stronger effect = lower value 1 | locus YER167W, strain BCK2, stronger effect = lower value 0.952 | locus YGL078C, strain dbp3, stronger effect = lower value 0.989 | locus YGL086W, strain mad1, stronger effect = lower value 0.967 | locus YGL167C, strain pmr1, stronger effect = lower value 1 | locus YGL173C, strain kem1, stronger effect = lower value 0.967 | locus YGL227W, strain vid30, stronger effect = lower value 0.993 | locus YGL240W, strain doc1, stronger effect = lower value 1 | locus YGL248W, strain PDE1, stronger effect = lower value 0.917 | locus YGL253W, strain hxk2, stronger effect = lower value 0.971 | locus YHR013C, strain ard1, stronger effect = lower value 0.852 | locus YHR079C, strain IRE1 (second series), stronger effect = lower value 0.992 | locus YHR079C, strain IRE1, stronger effect = lower value 0.981 | locus YHR094C, strain hxt1, stronger effect = lower value 0.993 | locus YHR129C, strain ARP1, stronger effect = lower value 0.986 | locus YHR142W, strain chs7, stronger effect = lower value 0.977 | locus YHR200W, strain rpn10, stronger effect = lower value 0.998 | locus YIL073C, strain SPO22, stronger effect = lower value 0.79 | locus YIL125W, strain kgd1, stronger effect = lower value 0.993 | locus YIR030C, strain dcg1, stronger effect = lower value 0.995 | locus YJL092W, strain hpr5, stronger effect = lower value 1.01 | locus YJL095W, strain BCK1 (second series), stronger effect = lower value 0.997 | locus YJL115W, strain asf1, stronger effect = lower value 0.997 | locus YJL129C, strain trk1, stronger effect = lower value 1.02 | locus YJL134W, strain LCB3, stronger effect = lower value 0.991 | locus YJL154C, strain vps35, stronger effect = lower value 1 | locus YJL164C, strain tpk1, stronger effect = lower value 0.993 | locus YJL166W, strain qcr8, stronger effect = lower value 0.957 | locus YJL168C, strain set2, stronger effect = lower value 0.993 | locus YJL187C, strain SWE1 (second series), stronger effect = lower value 0.887 | locus YJL187C, strain SWE1, stronger effect = lower value 1 | locus YJR043C, strain POL32, stronger effect = lower value 1.01
0.876 (active) and 1 (inactive): locus YHR030C, strain SLT2, stronger effect = lower value
0.696 (active) and 0.99 (inactive): locus YJL095W, strain BCK1, stronger effect = lower value
active: locus YAL021C, strain ccr4, stronger effect = lower value 0.899 | locus YAL026C, strain drs2, stronger effect = lower value 0.77 | locus YBR021W, strain FUR4, stronger effect = lower value 0.561 | locus YDL035C, strain GPR1, stronger effect = lower value 0.824 | locus YDL074C, strain BRE1, stronger effect = lower value 0.674 | locus YDL134C, strain PPH21, stronger effect = lower value 0.812 | locus YDR137W, strain rgp1, stronger effect = lower value 1.21 [resistant] | locus YDR162C, strain NBP2, stronger effect = lower value 0.725 | locus YDR388W, stronger effect = lower value 0.825 | locus YFR010W, strain ubp6, stronger effect = lower value 0.882 | locus YGR135W, strain pre9, stronger effect = lower value 0.784 | locus YGR252W, strain gcn5, stronger effect = lower value 0.527 | locus YHR027C, strain rpn1, stronger effect = lower value 0.915 | locus YIL066C, strain RNR3, stronger effect = lower value 0.836
